PubChem BioAssay AID463173 (ICCB-Longwood Screening Facility, Harvard Medical School, 2010)
Screen size: about 52,000 compounds; about 1,700 (3.3%) were called active. This is one part of a sample in which actives are shown more often than they occur. Unmarked numbers belong to inactive results. Cut-off read from the data, not from the text of the source: active = survival mostly below about 52% (no sharp cut-off); inactive = mostly above about 56%.

system: Wild type; test: growth inhibition of S. aureus wild type versus tarO mutant, primary screen, teichoic acid synthesis inhibitors, RN4220, OD600 (AID 463173); conditions: S. aureus RN4220 wild type/DeltatarO growth, OD600, 18 h, stronger effect = lower value, screened at 18.75 µg/mL (by protocol)

Compound	survival
Cc1ccc(CNC(=O)CSc2nc3n[nH]c(C)c3c(=N)n2-c2cccc(C)c2)cc1	133%
COc1ccc(OC)c(-c2cc(C(=O)NCc3ccc(Cl)cc3)no2)c1	85%
CCCN(CCC)CCNC(=O)C1CCN(c2nc3ccc(CC)cc3s2)CC1	67%
COc1ccc(Nc2cc(C(=O)NCCCN(C)C3CCCCC3)c3ccccc3n2)c(OC)c1	92%
CCCCN(C)CC(O)Cn1cc(/C=C/C(=O)c2ccc(C)cc2)c2ccccc21 (stereo not given)	15% (active)
Cn1cnc(S(=O)(=O)N2CCC(C(=O)NCc3ccc(Cl)cc3)CC2)c1	95%
CCOC(=O)N1CCN(C(=O)c2cnn(-c3cccc(F)c3)c2-n2cccc2)CC1	81%
CCn1c2ccccc2c2cc(CN3CCN(Cc4ccc(Cl)cc4)CC3)ccc21	-2% (active)
CC1CCN(S(=O)(=O)c2ccc3nc(N4CCN(c5ccc(F)cc5)CC4)ccc3c2)CC1	92%
Cc1cc(C(F)F)n2nc(C(=O)Nc3ccc(F)c(Cl)c3)nc2n1	83%
COc1ccc(NC(=O)c2c(NC(=O)c3ccc(Br)cc3)sc3c2CCCC3)cc1	157%
CC1CCc2onc(C(=O)N3CCN(c4cccc(Cl)c4)CC3)c2C1 (stereo not given)	88%
Cc1ccsc1CN(C(=O)c1ccc(OCC(C)C)cc1)C1CCS(=O)(=O)C1 (stereo not given)	85%
Cc1nn(C(=O)c2ccccc2F)c(C)c1S(=O)(=O)N1CCOCC1	66%
O=c1[nH]c2ccc(NCc3ccc(-c4ccc(Cl)cc4)o3)cc2[nH]1	111%
COc1ccc(Cn2c(CNC(=O)Cc3cccc([N+](=O)[O-])c3)nc3cccnc32)cc1	-6% (active)
CCOC(=O)c1c(NC(=O)COc2cccc(C)c2C)sc2c1CCC(CC)C2 (stereo not given)	78%
CNC(=O)C1CCN(Cc2cc3ccccc3n2Cc2cccc(C)c2)CC1	81%
Cn1c(=O)c(=O)n(C)c2cc(NS(=O)(=O)c3ccc(Br)cc3)c(Cl)cc21	65%
COc1ccccc1CNC(=O)c1cc2c(s1)-c1ccccc1OC2	92%
CCC(C)Cn1c(/C=C/c2ccccc2)nc2ccccc21 (stereo not given)	1% (active)
Brc1ccc(-c2nc(N3CCN(c4ccccc4)CC3)c3ccccc3n2)cc1	127%
CCCCn1c(SCc2ccccc2C)nc2ccsc2c1=O	136%

Compound	survival
CC(=O)N1CCN(C(=O)C(=O)Nc2c3c(nn2-c2ccc(Cl)cc2)CSC3)CC1	-3% (active)
O=C(Cn1ccc2cc(S(=O)(=O)N3CCCCC3)ccc21)NCCc1ccccc1Cl	-6% (active)
CCc1ccccc1NC(=O)CSc1nnc(CC)c(CC)n1	74%
Cc1oc(-c2cccc(Cl)c2)nc1CN1CCCC(C(=O)NCc2ccc(Cl)cc2)C1 (stereo not given)	-1% (active)
CCOc1ccc(NC(=O)N2CCC(CN3CCCCCC3)CC2)cc1	111%
COc1ccc(C(=O)/C=C/c2cn(CC(O)CN3CCCCCC3)c3ccccc23)cc1OC (stereo not given)	96%
Cc1c(-c2cccc(NC(=O)Nc3ccc(Cl)cc3)c2)nc2ncccn12	-4% (active)
COc1ccc(Cl)cc1NC(=O)NCCc1c(C)nn(C)c1C	-3% (active)
CCOC(=O)c1ccc(N2C(=O)c3n[nH]c(C)c3C2c2ccc(C(C)(C)C)cc2)cc1 (stereo not given)	81%
CCCN1CCN(C(=O)Cn2ncc3c4ccccc4n(Cc4cccc(Cl)c4)c3c2=O)CC1	80%
O=C(c1cc(-c2ccccc2)on1)N1CCCc2ccccc21	114%
Cc1nc2c(C(=O)NCc3ccccc3Cl)cnn2c(C)c1Cc1ccccc1	85%
CCOC(=O)c1cnc2cc(F)c(F)cc2c1Nc1ccccc1O	169%
CCCCN(CC)C(=O)CSc1nc2n[nH]c(C)c2c(=N)n1-c1cccc(C)c1	78%
COC(=O)c1ccccc1NC(=O)c1cnc2c(-c3cccc(C)c3)c(C)nn2c1C	133%
COc1ccc(NC(=O)CSc2c3c(nc4ccc(Cl)cc24)CCCC3)cc1Cl	75%
CN(C)c1ccc(NC(=O)CSC2=Nc3ccccc3C3=NC(CC(=O)NCc4ccc5c(c4)OCO5)C(=O)N23)cc1 (stereo not given)	124%
CCS(=O)(=O)c1ncc(Cl)c(C(=O)Nc2ccccc2)n1	70%
CCOc1ccc(N=C(c2ccccc2)N2CCOCC2)cc1	99%
CCCc1nn2c(=O)cc(COC(=O)c3ccc(NC(=O)COc4ccccc4)cc3)nc2s1	83%
CCOC(=O)c1c(NC(C)=O)sc2c1CCC2	104%
COc1cccc(NC(=O)C2CCN(S(=O)(=O)c3ccc4[nH]c5c(c4c3)CCCCC5)CC2)c1	84%
